In the library only some 8% were active in any assay of this set; here they are far more common.
HCV inh – qHTS Assay for Inhibitors of Hepatitis C Virus (HCV); 340,000 compounds, 3.4% hits; AID 651820, 2012; Huh7.5.1 HCVcc-Cre infection, luciferase reporter, 44 h; Potency, µM (highest dose often 41.8 µM), for the others: at the top dose activity change, negative = inhibition, most hits filed as inhibitors; active = well fitted inhibition curve with a large enough effect; inconclusive = small, poorly fitted or top-dose-only effect, or another doubt; inactive = no such curve, though single readings can be large or run the other way; also: potency is read from the fitted curve at half-maximal effect; % is scaled to controls: 0 for no effect and ±100 for the full control effect
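Antiviral activity was scored by luciferase reporter output from cells infected with HCVcc-Cre (~0.5 moi) in presence of compound, 44 h infection period, cells seeded 1,000/well 4 h prior.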
SARS PLP yeast – qHTS of Yeast-based Assay for SARS-CoV PLP. S. cerevisiae expressing SARS-CoV PLpro, growth rescue. Potency, µM (series often up to 32.9 µM), inactives show top-dose activity, positive = growth rescue, usual class: activators. 330,000 compounds, 0.19% hits. AID 485353, 2010; calls by dose curve; also: potency is read from the fitted curve at half-maximal effect; 0% is about no effect; nearly all actives have a fitted effect of over 55% in size
FMDV antiviral – High Throughput Screening for Foot and Mouth Disease Virus Antivirals; FMDV antiviral cell-based qHTS; Potency, µM (series often up to 57.9 µM), for inactives: at the top dose activity change, negative = inhibition, actives largely listed as inhibitors; 410,000 compounds, 1.2% hits; AID 1159524, 2015; calls by dose curve; tested in HEK293T cells; also: read-out not given here; potency is read from the fitted curve at half-maximal effect; % is scaled to controls: 0 for no effect and ±100 for the full control effect; nearly all actives have a fitted effect of over 45% in size
LASV entry inh – qHTS for Inhibitors of binding or entry into cells for Lassa Virus. Lassa virus pseudotype entry inhibition, cell reporter. Potency, µM (doses to about 37.9 µM), for the others: at the top dose activity change, negative = inhibition, actives largely listed as inhibitors. 300,000 compounds, 1.2% hits. AID 540256, 2011; calls by dose curve; tested in HEK293 cells; also: potency is read from the fitted curve at half-maximal effect; % is scaled to controls: 0 for no effect and ±100 for the full control effect; nearly all actives have a fitted effect of over 50% in size
MARV entry inh – qHTS for inhibitors of binding or entry into cells for Marburg Virus. Marburg virus pseudotyped entry inhibition, cell reporter. Potency, µM (titrated, usually from 37.8 µM), inactives show top-dose activity change, negative = inhibition, actives largely listed as inhibitors. 300,000 compounds, 1.8% hits. AID 540276, 2011; calls by dose curve; tested in HEK293 cells; also: potency is read from the fitted curve at half-maximal effect; % is scaled to controls: 0 for no effect and ±100 for the full control effect
HCMV antiviral – qHTS Assay for inhibitors of the human cytomegalovirus (HCMV). HFF cells, HCMV-luciferase reporter, 72 h; stronger effect = lower value. activity change, negative = inhibition, % at 57.5 µM. 410,000 compounds, 4.5% hits. AID 1259415, 2018; in the data active = activity change below about -60%; inconclusive = no clear call, values can overlap the other calls; inactive = above about -39%; also: % is scaled to controls: 0 for no effect and ±100 for the full control effect
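Human foreskin fibroblasts infected with luciferase-reporter HCMV at MOI 1 PFU/cell, compounds at two doses. Luciferase measured 72 h post infection; normalized to buffer-only basal and Salinomycin (10uM) controls.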
Numbers without * were called inactive; ? = inconclusive; / = no result shown; [ ] = dose if it differs, or a comment.

SMILES	HCV inh	SARS PLP yeast	FMDV antiviral	LASV entry inh	MARV entry inh	HCMV antiviral
COc1ccc(-c2cnc(N)nc2-c2ccc(OC)cc2)cc1	?	-1%	?	/	/	-4
Cc1ccc(S(=O)(=O)N2C[C@@H](C)[C@]3(C2)[C@H](O)[C@H](OC(=O)Nc2cccs2)C[C@H]2C(=O)N(c4ccccc4)C(=O)[C@H]23)cc1	/	/	?	/	/	-104*
CC(=O)N(C)c1ccc(OCC(O)Cn2c(C)nc3ccccc32)cc1 (stereo unspecified)	11µM*	1%	?	?	?	-25
Cc1noc(C)c1NC(=O)N(C)C[C@@H]1Oc2c(NC(=O)NC(C)C)cccc2C(=O)N([C@@H](C)CO)C[C@@H]1C	15%	4%	-15%	/	/	14
COc1ccc(C(O)(CC(C)C)C(CN2CCOCC2)c2ccccc2)cc1 (stereo unspecified)	-6%	-2%	?	-16%[46.1 µM]	?	-83*
C[C@@H](c1ccccc1)N1C(=O)[C@@H]2[C@H]3[C@H](O)[C@H](O)CC(=NOC[C@@H](O)COCc4ccco4)[C@H]3CC[C@H]2C1=O	/	/	/	/	1%[14.2 µM]	/
C[C@@H]1CN([C@H](C)CO)C(=O)Cc2cc(NC(=O)Nc3ccccc3)ccc2O[C@@H]1CN(C)Cc1ccc2c(c1)OCO2	3.5µM*	0%	?	/	/	15
COc1ccc2c(Cl)c(-c3nnc(SCC(=O)c4ccccc4)n3C)sc2c1	11µM*	0%	-14%	?	?	-1
COC(=O)N1C2CC3(C)CC(=O)CC1(C)C3c1ccccc12 (stereo unspecified)	/	/	/	/	5%[14.2 µM]	/
CCOC(=O)c1c(CSc2ccc(C)cc2)n(C)c2cc(Br)c(O)c(CN(C)C)c12	?	-4%	?	/	/	-63*
CC(=O)c1c(O)n(-c2cccc(Cl)c2)c(=O)[nH]c1=O (tested in a mixture with another compound)	2%	1%	-25%	23%	6%	6
CN1CCN(S(=O)(=O)c2ccc(N(C)Cc3ccc(OC(F)F)cc3)c([N+](=O)[O-])c2)CC1	11µM*	-4%	?	-14%	?	?
CCCCCCCc1cc2ccccc2c2c(C(C)=O)c(-c3ccccc3)c(C(=O)OC)n12	/	/	/	?	-16%[14.2 µM]	/
NC(=O)c1c(NC(=O)Cc2cccs2)sc2c1CCC2	?	0%	1%	-13%	3%	-17
O=C(Cn1nc(-c2ccccc2Cl)ccc1=O)Nc1ccccc1-c1ccccc1	?	0%	-17%	-20%	-19%	-64*
CCN(CC)CCOC(=O)C(c1ccccc1)c1ccccc1	-19%[8.37 µM]	-3%	-20%	1%	-35%	-10
Cn1c2ccccc2c2cc(/C=N/NC(=O)c3ccccc3F)ccc21	14µM*	-9%	-6%	/	/	-3
COC(=O)[C@@]1(C=C2c3ccc(F)cc3[C@@H](OC)[C@@H]2C)[C@@H]2CC=C[C@@H]21	/	/	/	/	0%[14.2 µM]	/
O=C(O)/C=C/c1cn(-c2ccccc2)nc1-c1ccc2c(c1)OCCO2	3%	5%	11%	0%	-7%[46.1 µM]	-14
CSCCC(C(=O)NC1CCCC1)n1c(C2CC2)nc2ccccc21 (stereo unspecified)	/	/	-1%	/	/	?
CCOC(=O)c1cccc(NC(=O)CN2CCN(c3ccc(OC)cc3)CC2)c1	4%	?	-23%	1.1µM*	-12%	10
Cc1cccc(N(CC(=O)Nc2ccccc2-c2ccccc2)S(=O)(=O)c2ccccc2)c1C	?	8%	-25%	-29%	?	-61*
O=C(CN1C(=O)CCSc2ccccc21)Nc1ccccc1F	/	/	-19%	/	8%[46.1 µM]	12
CN=c1scc(-c2ccccc2F)n1/N=C(\C)c1cccnc1	32µM*	-29%	-8%	?	?	-12
COc1ccc(N/N=C(/C(N)=O)C2=NC(C)(C)Cc3ccccc32)cc1	?	-53%	-19%	?	?	-92*
SMILES	HCV inh	SARS PLP yeast	FMDV antiviral	LASV entry inh	MARV entry inh	HCMV antiviral
Cc1cc(NS(C)(=O)=O)c(=O)n(Cc2c(F)cccc2Cl)c1	-5%	5%	4%	/	/	8
COc1cc(OC)cc(C(=O)NC(C(=O)NCCN(C)C)C23CC4CC(CC(C4)C2)C3)c1 (stereo unspecified)	10µM*	-2%	0%	-14%	?	18
CCOC(=O)C1=CCC(c2ccc(C)cc2)N(S(=O)(=O)c2ccc(C)cc2)C1 (stereo unspecified)	/	/	33%	/	/	-25
CCN1CCN(C(=O)c2ccc3c(c2)N(Cc2cccc(F)c2)C(=O)c2ccccc2S3)CC1	/	/	-4%	-13%[46.1 µM]	/	-3
O=C(C(=O)N1CCN(C(=O)OCc2ccccc2)CC1)c1cccnc1	/	/	-12%	/	/	-5
CCOc1cc(/C=C\[N+](=O)[O-])ccc1OCC(=O)N1CCOCC1	?	5%	8.9µM*	-8%	-10%[46.1 µM]	-92*
O=C(Nc1cccc(S(=O)(=O)N2CCCCC2)c1)c1ccc2ncsc2c1	7.9µM*	1%	-14%	/	/	-9
COc1ccccc1NC(=O)COC(=O)c1cc([N+](=O)[O-])ccc1N1CCCC1	13µM*	-2%	?	/	/	-30
O=C(c1ccccc1)N1CC(=O)N2[C@H](CO)[C@@H](c3ccc(Br)cc3)[C@@H]2C1	/	/	/	/	/	-28
CCc1cc(C(=O)OCC(=O)NCCc2ccccc2)sc1C	/	/	-14%	/	/	-85*
COc1ccc(C(=O)/C(C#N)=N/Nc2ccccc2[N+](=O)[O-])cc1	4%	18%	-17%	?	?	-10
COc1ccc(/C=N/NS(=O)(=O)c2ccccc2)cc1OC	?	2%	-15%	/	/	-23
CCS(=O)(=O)N1CCc2cc(C(=O)Nc3ccc(Br)cc3F)ccc21	/	/	0%	?	?	?
COC(=O)Cn1c(=NC(=O)c2ccc3c(c2)OCCO3)sc2ccccc21	/	/	27%	32%[46.1 µM]	/	-16
COc1ccc(-c2[nH]ncc2/C=C(/C#N)C(=O)NC2CCCCCC2)cc1	22µM*	2%	-8%	?	10µM*	?

Assay outcomes: PubChem, National Center for Advancing Translational Sciences (NCATS)
